# Laboratory results: publication PMC7862700, “An all-to-all approach to the identification of sequence-specific readers for epigenetic DNA modifications on cytosine”
# Tests used:
# Assay in all cases: DAPPL (digital affinity profiling via proximity ligation, sequencing); 10 mM Tris-HCl pH 7.5, 50 mM NaCl, 1 mM DTT, 4% glycerol, room temperature, 30 min; GST-TFs on glutathione beads, 16-mer random dsDNA library, 0.1% formaldehyde crosslink after washing; high values mean tight binding
# FEV = target: T1, FEV (Homo sapiens, UniProt Q99581 1-238); conditions: protein: recombinant; tags: N-terminal GST; dsDNA, one strand shown
# T1 sequence: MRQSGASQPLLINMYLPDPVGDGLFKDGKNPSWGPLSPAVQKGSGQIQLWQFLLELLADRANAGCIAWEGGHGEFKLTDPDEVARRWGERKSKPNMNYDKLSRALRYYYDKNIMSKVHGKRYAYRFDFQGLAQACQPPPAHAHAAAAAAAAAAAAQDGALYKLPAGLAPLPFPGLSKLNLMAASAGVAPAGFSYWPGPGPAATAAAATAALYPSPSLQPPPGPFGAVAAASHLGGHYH
# Method in brief: (§1)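 Pools of DNA-barcoded human transcription factors, expressed in yeast as GST fusions on glutathione beads and combined with a tag-only sample, were incubated with 200 nmole of a 16-mer random double-stranded DNA library. Incubation took 30 min at room temperature in Tris/NaCl/DTT/glycerol buffer and was followed by washing, 0.1% formaldehyde crosslinking, proximity ligation (BsaI/T4 ligase, 1 h, 37 °C), PCR amplification and sequencing on an Illumina NextSeq500. Binding signal is the ratio of a hexamer's read frequency for a factor to its frequency for the tag-only sample.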
# ETV5 = ETV5 (Homo sapiens, UniProt P41161 1-510); conditions: protein: recombinant; tags: N-terminal GST; dsDNA, one strand shown
# Sequence of ETV5 (P41161 whole entry): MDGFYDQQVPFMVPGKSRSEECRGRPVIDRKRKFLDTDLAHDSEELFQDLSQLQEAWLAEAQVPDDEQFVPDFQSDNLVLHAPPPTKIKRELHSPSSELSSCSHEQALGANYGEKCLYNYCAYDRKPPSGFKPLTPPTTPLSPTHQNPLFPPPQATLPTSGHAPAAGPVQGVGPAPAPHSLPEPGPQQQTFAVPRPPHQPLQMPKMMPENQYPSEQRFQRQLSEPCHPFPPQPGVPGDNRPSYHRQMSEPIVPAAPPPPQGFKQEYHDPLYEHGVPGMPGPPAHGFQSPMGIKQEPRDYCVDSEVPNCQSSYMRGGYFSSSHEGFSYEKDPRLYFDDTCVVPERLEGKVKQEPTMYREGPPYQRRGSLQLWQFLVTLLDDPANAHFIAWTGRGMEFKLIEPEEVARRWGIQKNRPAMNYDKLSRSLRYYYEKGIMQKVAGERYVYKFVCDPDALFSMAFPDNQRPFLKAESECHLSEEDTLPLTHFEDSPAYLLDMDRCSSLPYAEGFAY
# Method in brief: as §1
# HSF1 = HSF1 (Homo sapiens, UniProt Q00613 1-529); conditions: protein: recombinant; tags: N-terminal GST; chain copies: 3; dsDNA, one strand shown
# Sequence of HSF1 (Q00613 whole entry): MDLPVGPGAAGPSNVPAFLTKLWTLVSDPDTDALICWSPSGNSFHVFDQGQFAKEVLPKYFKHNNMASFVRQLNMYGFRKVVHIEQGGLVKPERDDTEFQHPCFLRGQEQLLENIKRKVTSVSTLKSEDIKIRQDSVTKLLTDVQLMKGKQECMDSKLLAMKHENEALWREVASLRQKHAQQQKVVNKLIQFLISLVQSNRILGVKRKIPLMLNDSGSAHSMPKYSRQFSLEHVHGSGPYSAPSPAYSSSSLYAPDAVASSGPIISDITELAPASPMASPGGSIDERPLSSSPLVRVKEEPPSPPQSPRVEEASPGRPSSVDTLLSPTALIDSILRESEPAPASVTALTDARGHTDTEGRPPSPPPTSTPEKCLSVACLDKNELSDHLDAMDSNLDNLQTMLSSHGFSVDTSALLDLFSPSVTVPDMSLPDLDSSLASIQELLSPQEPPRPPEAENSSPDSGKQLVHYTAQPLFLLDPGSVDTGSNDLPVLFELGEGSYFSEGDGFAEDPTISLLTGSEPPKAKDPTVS
# Method in brief: as §1
# SPIC = target: T2, SPIC (Homo sapiens, UniProt Q8N5J4 1-248); conditions: protein: recombinant; tags: N-terminal GST; dsDNA, one strand shown
# T2 sequence: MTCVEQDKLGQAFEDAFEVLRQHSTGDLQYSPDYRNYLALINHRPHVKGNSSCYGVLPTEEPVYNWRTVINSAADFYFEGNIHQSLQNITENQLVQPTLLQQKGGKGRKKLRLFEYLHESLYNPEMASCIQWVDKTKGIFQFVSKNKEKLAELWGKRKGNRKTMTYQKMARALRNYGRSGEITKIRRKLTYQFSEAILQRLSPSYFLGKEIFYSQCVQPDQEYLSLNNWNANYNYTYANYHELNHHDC
# Method in brief: as §1
# ELF4 = ELF4 (Homo sapiens, UniProt Q99607 1-663); conditions: protein: recombinant; tags: N-terminal GST; dsDNA, one strand shown
# Sequence of ELF4 (Q99607 whole entry): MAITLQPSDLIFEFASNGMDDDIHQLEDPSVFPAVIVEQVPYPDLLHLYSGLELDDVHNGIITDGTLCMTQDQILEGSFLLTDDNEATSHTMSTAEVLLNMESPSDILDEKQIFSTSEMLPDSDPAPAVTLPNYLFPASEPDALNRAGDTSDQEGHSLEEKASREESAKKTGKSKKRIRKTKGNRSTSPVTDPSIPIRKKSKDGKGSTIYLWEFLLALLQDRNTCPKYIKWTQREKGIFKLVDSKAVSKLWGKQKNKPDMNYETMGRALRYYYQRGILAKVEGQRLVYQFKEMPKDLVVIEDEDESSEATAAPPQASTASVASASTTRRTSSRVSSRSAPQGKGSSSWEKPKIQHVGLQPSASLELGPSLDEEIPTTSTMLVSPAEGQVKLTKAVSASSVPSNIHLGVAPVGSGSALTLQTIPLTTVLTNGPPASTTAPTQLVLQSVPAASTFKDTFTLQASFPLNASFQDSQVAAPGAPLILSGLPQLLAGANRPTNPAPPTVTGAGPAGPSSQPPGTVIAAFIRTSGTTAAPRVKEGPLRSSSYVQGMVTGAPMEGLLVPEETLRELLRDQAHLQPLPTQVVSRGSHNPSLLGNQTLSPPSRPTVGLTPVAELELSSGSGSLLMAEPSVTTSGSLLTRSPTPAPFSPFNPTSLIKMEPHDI
# Method in brief: as §1
# ELK4 = target: T3, ELK4 (Homo sapiens, UniProt P28324-2 1-405); conditions: protein: recombinant; tags: N-terminal GST; dsDNA, one strand shown
# T3 sequence: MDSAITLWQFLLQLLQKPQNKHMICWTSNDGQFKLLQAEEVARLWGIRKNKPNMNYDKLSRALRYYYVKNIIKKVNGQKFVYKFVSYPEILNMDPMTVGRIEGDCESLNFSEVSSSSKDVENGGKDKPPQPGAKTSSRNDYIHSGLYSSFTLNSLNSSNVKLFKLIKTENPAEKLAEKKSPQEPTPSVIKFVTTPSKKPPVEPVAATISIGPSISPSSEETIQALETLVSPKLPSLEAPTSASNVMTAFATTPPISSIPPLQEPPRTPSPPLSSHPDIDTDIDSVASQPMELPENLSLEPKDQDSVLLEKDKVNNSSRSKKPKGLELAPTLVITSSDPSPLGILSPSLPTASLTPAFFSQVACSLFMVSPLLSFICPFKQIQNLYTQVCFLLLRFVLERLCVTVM
# Method in brief: as §1
# ETV2 = target: T4, ETV2 (Homo sapiens, UniProt O00321 1-342); conditions: protein: recombinant; tags: N-terminal GST; dsDNA, one strand shown
# T4 sequence: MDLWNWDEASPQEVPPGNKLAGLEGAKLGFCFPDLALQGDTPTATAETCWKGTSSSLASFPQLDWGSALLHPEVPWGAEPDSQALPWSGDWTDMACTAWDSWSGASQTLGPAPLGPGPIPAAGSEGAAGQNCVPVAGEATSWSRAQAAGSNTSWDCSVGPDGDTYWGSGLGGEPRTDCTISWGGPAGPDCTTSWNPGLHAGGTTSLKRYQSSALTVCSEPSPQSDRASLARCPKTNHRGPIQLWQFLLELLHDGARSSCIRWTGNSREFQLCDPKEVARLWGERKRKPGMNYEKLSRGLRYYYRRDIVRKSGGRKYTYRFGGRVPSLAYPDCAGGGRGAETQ
# Method in brief: as §1
# ELF3 = target: T5, ELF3 (Homo sapiens, UniProt P78545 1-371); conditions: protein: recombinant; tags: N-terminal GST; dsDNA, one strand shown
# T5 sequence: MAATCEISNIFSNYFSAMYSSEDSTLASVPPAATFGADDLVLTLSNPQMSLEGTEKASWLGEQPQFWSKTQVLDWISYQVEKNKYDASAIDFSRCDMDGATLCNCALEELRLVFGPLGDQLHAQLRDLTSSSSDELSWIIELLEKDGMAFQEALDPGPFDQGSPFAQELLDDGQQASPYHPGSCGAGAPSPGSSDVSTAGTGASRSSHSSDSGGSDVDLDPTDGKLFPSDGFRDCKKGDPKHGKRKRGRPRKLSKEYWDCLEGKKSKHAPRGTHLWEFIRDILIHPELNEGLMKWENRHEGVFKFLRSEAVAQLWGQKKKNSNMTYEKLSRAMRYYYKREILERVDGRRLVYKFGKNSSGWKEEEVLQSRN
# Method in brief: as §1
# CRX = CRX (Homo sapiens, UniProt O43186 1-299); conditions: protein: recombinant; tags: N-terminal GST; dsDNA, one strand shown
# Sequence of CRX (O43186 whole entry): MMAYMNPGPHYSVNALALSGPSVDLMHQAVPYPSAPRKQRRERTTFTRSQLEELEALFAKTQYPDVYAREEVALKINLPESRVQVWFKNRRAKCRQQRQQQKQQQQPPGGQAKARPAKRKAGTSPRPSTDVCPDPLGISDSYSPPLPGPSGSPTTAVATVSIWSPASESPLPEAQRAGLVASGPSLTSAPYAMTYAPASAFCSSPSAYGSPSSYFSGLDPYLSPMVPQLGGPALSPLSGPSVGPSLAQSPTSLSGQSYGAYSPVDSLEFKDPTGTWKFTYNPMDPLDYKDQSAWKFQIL
# Method in brief: as §1
# ETV1 = ETV1 (Homo sapiens, UniProt P50549 1-477); conditions: protein: recombinant; tags: N-terminal GST; dsDNA, one strand shown
# Sequence of ETV1 (P50549 whole entry): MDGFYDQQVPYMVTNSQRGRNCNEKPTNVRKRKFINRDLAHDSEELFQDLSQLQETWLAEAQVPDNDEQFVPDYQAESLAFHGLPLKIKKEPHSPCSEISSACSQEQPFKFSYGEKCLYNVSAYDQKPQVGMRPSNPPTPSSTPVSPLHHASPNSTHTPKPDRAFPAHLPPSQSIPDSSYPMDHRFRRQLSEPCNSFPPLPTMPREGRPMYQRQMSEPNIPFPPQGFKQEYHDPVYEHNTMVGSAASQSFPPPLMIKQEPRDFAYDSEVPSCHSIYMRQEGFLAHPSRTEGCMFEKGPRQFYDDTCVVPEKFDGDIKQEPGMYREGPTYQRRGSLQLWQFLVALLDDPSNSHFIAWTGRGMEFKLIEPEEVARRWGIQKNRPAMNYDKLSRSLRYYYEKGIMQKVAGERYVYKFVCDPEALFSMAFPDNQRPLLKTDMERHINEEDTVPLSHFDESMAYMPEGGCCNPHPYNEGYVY
# Method in brief: as §1
# ERF = target: T6, ERF (Homo sapiens, UniProt P50548 1-548); conditions: protein: recombinant; tags: N-terminal GST; dsDNA, one strand shown
# T6 sequence: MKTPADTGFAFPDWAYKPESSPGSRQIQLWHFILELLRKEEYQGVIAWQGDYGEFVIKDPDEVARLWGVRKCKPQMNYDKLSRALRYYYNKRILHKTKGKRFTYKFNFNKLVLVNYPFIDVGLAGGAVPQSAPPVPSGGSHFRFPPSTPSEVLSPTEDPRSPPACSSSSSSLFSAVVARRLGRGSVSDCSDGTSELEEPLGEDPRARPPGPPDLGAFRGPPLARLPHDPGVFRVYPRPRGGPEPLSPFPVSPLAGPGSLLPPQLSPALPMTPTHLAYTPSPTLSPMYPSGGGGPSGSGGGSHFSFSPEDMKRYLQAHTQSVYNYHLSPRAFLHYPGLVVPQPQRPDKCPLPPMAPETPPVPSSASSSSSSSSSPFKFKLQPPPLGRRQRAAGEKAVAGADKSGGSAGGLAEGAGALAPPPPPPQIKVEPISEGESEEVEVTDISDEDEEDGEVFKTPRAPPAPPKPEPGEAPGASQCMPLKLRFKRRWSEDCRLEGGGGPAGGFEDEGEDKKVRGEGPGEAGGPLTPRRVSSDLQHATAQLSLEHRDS
# Method in brief: as §1
# ETV3L = target: T7, ETV3L (Homo sapiens, UniProt Q6ZN32 1-361); conditions: protein: recombinant; tags: N-terminal GST; dsDNA, one strand shown
# T7 sequence: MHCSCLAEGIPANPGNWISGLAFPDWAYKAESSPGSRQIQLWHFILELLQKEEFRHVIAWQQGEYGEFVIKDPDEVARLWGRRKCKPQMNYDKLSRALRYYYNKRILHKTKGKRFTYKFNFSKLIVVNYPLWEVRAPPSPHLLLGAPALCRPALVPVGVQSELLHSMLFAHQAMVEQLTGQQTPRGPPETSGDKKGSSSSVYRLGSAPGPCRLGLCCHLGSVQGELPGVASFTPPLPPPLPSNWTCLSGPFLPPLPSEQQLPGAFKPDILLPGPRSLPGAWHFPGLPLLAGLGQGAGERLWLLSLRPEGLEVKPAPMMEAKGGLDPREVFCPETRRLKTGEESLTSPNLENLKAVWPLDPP
# Method in brief: as §1
# ETS2 = target: T8, ETS2 (Homo sapiens, UniProt P15036 1-469); conditions: protein: recombinant; tags: N-terminal GST; dsDNA, one strand shown
# T8 sequence: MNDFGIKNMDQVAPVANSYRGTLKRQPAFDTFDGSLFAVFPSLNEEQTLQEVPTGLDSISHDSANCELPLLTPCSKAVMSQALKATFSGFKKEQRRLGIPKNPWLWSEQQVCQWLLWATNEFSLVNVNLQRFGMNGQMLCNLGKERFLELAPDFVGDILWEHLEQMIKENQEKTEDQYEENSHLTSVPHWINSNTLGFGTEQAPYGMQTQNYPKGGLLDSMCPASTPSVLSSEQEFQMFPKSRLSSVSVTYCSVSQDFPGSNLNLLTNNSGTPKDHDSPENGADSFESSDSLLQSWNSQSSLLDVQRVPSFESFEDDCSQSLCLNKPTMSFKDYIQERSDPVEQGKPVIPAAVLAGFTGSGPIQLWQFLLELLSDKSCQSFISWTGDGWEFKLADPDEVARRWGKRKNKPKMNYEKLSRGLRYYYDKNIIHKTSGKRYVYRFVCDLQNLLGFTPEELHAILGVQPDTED
# Method in brief: as §1
# SPDEF = target: T9, SPDEF (Homo sapiens, UniProt O95238 1-335); conditions: protein: recombinant; tags: N-terminal GST; dsDNA, one strand shown
# T9 sequence: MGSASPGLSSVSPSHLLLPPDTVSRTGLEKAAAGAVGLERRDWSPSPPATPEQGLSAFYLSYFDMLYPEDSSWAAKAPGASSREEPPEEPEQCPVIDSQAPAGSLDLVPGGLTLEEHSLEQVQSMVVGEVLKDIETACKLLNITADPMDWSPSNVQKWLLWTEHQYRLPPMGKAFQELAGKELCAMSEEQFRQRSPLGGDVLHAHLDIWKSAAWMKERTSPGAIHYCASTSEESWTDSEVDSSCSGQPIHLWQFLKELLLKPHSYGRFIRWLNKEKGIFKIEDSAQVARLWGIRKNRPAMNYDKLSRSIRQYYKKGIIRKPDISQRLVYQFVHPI
# Method in brief: as §1
# ETV7 = target: T10, ETV7 (Homo sapiens, UniProt Q9Y603 1-341); conditions: protein: recombinant; tags: N-terminal GST; dsDNA, one strand shown
# T10 sequence: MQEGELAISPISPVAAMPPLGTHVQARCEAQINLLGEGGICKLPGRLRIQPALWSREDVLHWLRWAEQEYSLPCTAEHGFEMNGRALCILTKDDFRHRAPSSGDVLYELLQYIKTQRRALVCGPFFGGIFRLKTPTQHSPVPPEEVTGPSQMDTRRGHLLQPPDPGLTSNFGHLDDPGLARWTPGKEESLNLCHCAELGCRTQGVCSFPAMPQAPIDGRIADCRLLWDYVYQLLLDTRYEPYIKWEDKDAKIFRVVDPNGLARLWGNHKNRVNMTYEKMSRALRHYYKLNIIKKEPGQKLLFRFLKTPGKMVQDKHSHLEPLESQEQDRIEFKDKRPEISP
# Method in brief: as §1
# ELF5 = target: T11, ELF5 (Homo sapiens, UniProt Q9UKW6-2 1-255); conditions: protein: recombinant; tags: N-terminal GST; dsDNA, one strand shown
# T11 sequence: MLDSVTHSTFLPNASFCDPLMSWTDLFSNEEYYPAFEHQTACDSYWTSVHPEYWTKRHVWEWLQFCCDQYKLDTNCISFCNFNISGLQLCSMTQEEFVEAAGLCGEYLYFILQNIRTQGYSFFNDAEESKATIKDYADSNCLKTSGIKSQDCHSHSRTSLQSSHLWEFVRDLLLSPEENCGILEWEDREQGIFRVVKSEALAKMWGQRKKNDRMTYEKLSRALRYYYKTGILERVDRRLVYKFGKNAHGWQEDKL
# Method in brief: as §1
# ETV3 = target: T12, ETV3 (Homo sapiens, UniProt P41162-2 1-143); conditions: protein: recombinant; tags: N-terminal GST; dsDNA, one strand shown
# T12 sequence: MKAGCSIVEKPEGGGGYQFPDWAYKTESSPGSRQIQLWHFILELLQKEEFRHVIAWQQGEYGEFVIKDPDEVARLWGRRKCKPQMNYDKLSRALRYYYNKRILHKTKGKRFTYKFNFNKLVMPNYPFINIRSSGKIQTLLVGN
# Method in brief: as §1
# ETV6 = ETV6 (Homo sapiens, UniProt P41212 1-452); conditions: protein: recombinant; tags: N-terminal GST; dsDNA, one strand shown
# Sequence of ETV6 (P41212 whole entry): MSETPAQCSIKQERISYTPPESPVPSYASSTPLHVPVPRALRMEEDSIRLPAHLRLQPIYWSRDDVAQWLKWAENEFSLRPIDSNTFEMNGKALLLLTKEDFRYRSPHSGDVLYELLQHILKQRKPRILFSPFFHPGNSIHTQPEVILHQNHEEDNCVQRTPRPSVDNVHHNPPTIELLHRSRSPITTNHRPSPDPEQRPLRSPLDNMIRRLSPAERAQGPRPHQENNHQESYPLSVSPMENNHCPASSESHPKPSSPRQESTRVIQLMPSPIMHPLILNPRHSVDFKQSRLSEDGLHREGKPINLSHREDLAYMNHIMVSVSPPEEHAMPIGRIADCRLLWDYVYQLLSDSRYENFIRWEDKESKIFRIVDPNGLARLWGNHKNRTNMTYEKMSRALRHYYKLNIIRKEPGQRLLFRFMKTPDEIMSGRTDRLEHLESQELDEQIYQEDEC
# Method in brief: as §1
sequence,measurement,setting,value
AGCATT,binding signal,FEV,"1.11 fold enrichment (6-mer frequency, TF over GST control)"
same,binding signal,ETV5,"1.03 fold enrichment (6-mer frequency, TF over GST control)"
same,binding signal,HSF1,"1.2 fold enrichment (6-mer frequency, TF over GST control)"
same,binding signal,SPIC,"1.03 fold enrichment (6-mer frequency, TF over GST control)"
same,binding signal,ELF4,"1.11 fold enrichment (6-mer frequency, TF over GST control)"
same,binding signal,ELK4,"1.08 fold enrichment (6-mer frequency, TF over GST control)"
same,binding signal,ETV2,"1.06 fold enrichment (6-mer frequency, TF over GST control)"
same,binding signal,ELF3,"1.22 fold enrichment (6-mer frequency, TF over GST control)"
same,binding signal,CRX,"1.32 fold enrichment (6-mer frequency, TF over GST control)"
same,binding signal,ETV1,"1.13 fold enrichment (6-mer frequency, TF over GST control)"
same,binding signal,ERF,"1.04 fold enrichment (6-mer frequency, TF over GST control)"
same,binding signal,ETV3L,"1.06 fold enrichment (6-mer frequency, TF over GST control)"
same,binding signal,ETS2,"1.11 fold enrichment (6-mer frequency, TF over GST control)"
same,binding signal,SPDEF,"1.02 fold enrichment (6-mer frequency, TF over GST control)"
same,binding signal,ETV7,"1.14 fold enrichment (6-mer frequency, TF over GST control)"
same,binding signal,ELF5,"1.1 fold enrichment (6-mer frequency, TF over GST control)"
same,binding signal,ETV3,"1.09 fold enrichment (6-mer frequency, TF over GST control)"
same,binding signal,ETV6,"1.14 fold enrichment (6-mer frequency, TF over GST control)"
